The values below come from PubChem BioAssay (NCI).

This is part of a sample that, as a whole, favours compounds with a hit. Of some 83,000 tested, about 20% had one in any assay.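 Each cell line was grown in a 96-well plate and treated with one concentration of compound for 48 hours. Values below 10 were considered active.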 Values without a mark were called inactive. Active and inactive are the calls of the source.

In this assay the test system is MDA-MB-468 breast. Nature of the assay: NCI-60 one-dose screen, 48 h (100 = growth as untreated, 0 = no growth, -100 = all killed). The note with it: 10 µM unless noted.
For `CC(C)=CC/C=C(/C)[C@H]1CC[C@]2(C)[C@@H]1CC[C@@H]1[C@@]3(C)CC/C(=N/O)C(C)(C)[C@@H]3CC[C@]12C`, the growth was 47.7% [100 µM].
With `COc1ccc(CNC(=O)C(O)C(Cc2ccccc2)NC(=O)c2[nH]c3ccccc3c(=O)c2C)cc1OC` (stereo not drawn), the growth is 102%.
In the case of `CC(=O)c1nn(-c2ccc(C)cc2)cc1C(=O)c1cc2c(ccc3ccccc32)oc1=O` it was 118%; in that of `CCOC(=O)n1ccn(C)c1=S`, 103%; in that of `Brc1ccc2c(c1)c(-c1nc(-c3c[nH]c4ncccc34)cs1)cn2CCCN1CCCCC1`, -15% (active).
For the compound `COc1cc(/C=N/NC(=O)c2ccccc2Nc2cccc(C(F)(F)F)c2)cc(OC)c1OC`, the growth was -20.8% (active).
Take `CN1CCN(Cc2ccc(NC(=O)c3[nH]ncc3Nc3ncnc4sc5c(c34)CCCC5)cc2)CC1`: the growth was -58.7% (active).
As to `O=c1[nH]c2ccccc2n2cc3cccnc3c12`, the growth was -5.08% (active).
Consider `COc1ccc(N(C)c2nc(Cl)nc3ccn(C)c23)cc1`, for which the growth was 49.9%.
As to `Cc1ccc2ccccc2c1C[n+]1ccccc1`, the growth was 50.5%.
Take `Cn1cc(-c2ccc3c(c2)ncn3-c2ccc(CC(=O)Nc3cc(C(C)(C)C)on3)cc2)cn1`: the growth was 35.5%.
In the case of `Cc1ccc(/C=C2\C(=O)N(C)c3ccc(S(=O)(=O)Nc4ccc(C(C)(C)C)cc4)cc32)s1` it was 41.8%; in that of `C[C@H]1O[C@@H](O[C@H]2[C@@H](O)C[C@H](O[C@H]3[C@@H](O)C[C@H](O[C@H]4CC[C@]5(C)C6C[C@@H](O)[C@]7(C)[C@@H](C8=CC(=O)OC8)CC[C@]7(O)C6CC[C@@H]5C4)O[C@@H]3C)O[C@@H]2C)C[C@H](O)[C@@H]1O` (stereo partly drawn), -61.7% (active); in that of `CC(O)C(O)C(O)C(O)C(O)C(=O)NNc1ccccc1` (stereo not drawn), 96.5%.
With `Cc1nc2ccc(Nc3nc(N4CCOCC4)nc(N4CCN(C)CC4)n3)cc2n1Cc1ccccc1`, the growth is 66.8%.
In the case of `C/C(C=O)=C\c1ccc2c(c1)OCO2` it was 94.8%; in that of `O=C(Nc1cccnc1Nc1ccc(Cl)cc1)c1cn(Cc2cccc(Oc3ccccc3)c2)nn1`, 63.3%; in that of `COc1ccc(C(=O)c2cc3c(N)c(C(=O)Nc4ccc(Br)cc4)sc3nc2C)cc1`, 72.8%.
`N#Cc1c(-c2ccccc2)cc(-c2ccccc2)n(CCC(=O)O)c1=O`: the growth is 26.6%.
Turning to `CO[C@H]1C[C@@H]2CC[C@@H](C)[C@@](O)(O2)C(=O)C(=O)N2CCCC[C@H]2C(=O)O[C@H]([C@H](C)C[C@@H]2CC[C@@H](OC(=O)C(C)(CO)CO)[C@H](OC)C2)CC(=O)[C@H](C)/C=C(\C)[C@@H](O)[C@@H](OC)C(=O)[C@H](C)C[C@H](C)\C=C/C=C/C=C/1C`, the growth is 0.224% (active).
In the case of `CCN1CCN(CCOc2ccc(CNc3ccc4nc(CCC5CCCCC5)[nH]c4c3)cc2)CC1` it was 35%.
In the case of `CC(C)[C@H](CO)Nc1nc(Nc2ccc(C(=O)NCCNS(=O)(=O)c3cccc4c(N(C)C)cccc34)c(Cl)c2)c2ncn(C(C)C)c2n1` it was -14.1% (active); in that of `O=C(Nc1ccc(Nc2ccncc2)cc1)c1ccc(C(=O)Nc2ccc(Nc3ccncc3)cc2)cc1`, 2.69% (active); in that of `CCSCC1CC(O)(c2ccccc2)C(c2ccccc2)C(c2ccc(Cl)cc2)O1` (stereo not drawn), 35.9%.
As for `CCCCCCCCCCN=C(N)N=C(N)N`, the growth was -12.9% (active).
In the case of `C/C(=N\Nc1cc(C)nc2ccc(Br)cc12)c1ccc([N+](=O)[O-])cc1` it was 51.5%.
In the case of `Fc1ccc2[nH]cc(-c3nonc3-c3c[nH]c4ccc(Br)cc34)c2c1` it was 44.3%.
On to `CN(C)S(=O)(=O)c1ccc(-c2nc(C(Cl)Cl)nc3cc(-c4ccc(F)cc4)nn23)cc1`, for which the growth is -46.2% (active).
